# About 83,000 compounds went through this panel and 20% of them were active in at least one assay; those are over-represented in the sample as a whole.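 Plates (96-well) were seeded with cells, treated with compound at one concentration, and incubated for 48 hours before percent growth was determined.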 Values without a mark were called inactive. The source made the active and inactive calls. Rule for the calls: active = growth percent below 10; inactive = the rest.
# Legend:
# Test in all cases: NCI-60 one-dose screen, 48 h (100 = growth as untreated, 0 = no growth, -100 = all killed)
# [1] = test system: T-47D breast; conditions: 10 µM
# [2] = test system: BT-549 breast; conditions: 10 µM unless noted
# [3] = test system: MDA-MB-435 melanoma; conditions: 10 µM unless noted
# [4] = test system: SW-620 colon; conditions: 10 µM unless noted
# [5] = test system: MCF7 breast; conditions: 10 µM unless noted
# [6] = test system: HCT-116 colon; conditions: 10 µM unless noted
# [7] = test system: HCC-2998 colon; conditions: 10 µM unless noted
# [8] = test system: KM12 colon; conditions: 10 µM unless noted
SMILES,growth [1],growth [2],growth [3],growth [4],growth [5],growth [6],growth [7],growth [8]
CCOC(=O)C1=C(C)N2C(=NC3=C(CCCC/C3=C\c3ccccc3)C2c2ccccc2)S1 (configuration not stated),78.7%,99.1%,93.7%,101%,87.8%,96.3%,94.9%,97.3%
O=c1[nH]c(-c2ccccn2)nc2sc3c(c12)CCCCCC3,42.6%,62.2%,46.4%,25%,29.6%,24.6%,53.5%,33.6%
CC(C)(C)[Si](C)(C)OC1[C@@H](CNC(=O)NC(=O)CCl)O[C@@H](n2cnc3c(N)ncnc32)[C@H]1O[Si](C)(C)C(C)(C)C (some centres not stated),13.5%,-70.6% (active),-90% (active),-82% (active),-75.5% (active),-87.7% (active),-69.5% (active),-82.4% (active)
Clc1ccc(C2=NN(c3ccccc3)[C@H](c3cn(-c4ccccc4)nc3-c3ccccc3)C2)cc1,112%,112%,99.8%,107%,97.5%,90%,103%,104%
C[C@H]1C(=O)C23CCC1C[C@@]21O[C@@H]2C(C)(C)C=CC(=O)C23COC1=O,98.4%,106%,107%,108%,99.5%,96.5%,104%,113%
COc1nc2c(cc1S(=O)(=O)c1ccccc1)CCc1c-2cnn1-c1ccccc1,40.4%,78.7%,69.3%,89.9%,75.5%,72.4%,98.1%,100%
COc1ccc(S(=O)(=O)ON=C2C=C(C)C(=O)C(C)=C2)cc1,40.3%,97.7%,18.1%,60.7%,64%,44.9%,112%,97.6%
CC[Si](CC)(CC)OC1[C@@H](O[Si](CC)(CC)CC)[C@@H](CNC(=O)NC)O[C@H]1n1cnc2c(NC(=O)Nc3ccccc3)ncnc21 (some centres not stated),89.8%,104%,65.5%,71.6%,61.6%,51.9%,96.5%,60.8%
O=C(CCc1nnc2sc(-c3ccccc3)nn12)c1nc2ccccc2[nH]1,80.3%,98.4%,94.8%,123%,87%,72.2%,104%,100%
COc1ncnc2c1ncn2C/C(Br)=C(\Br)CCl,1.25% (active),70.2%,3.99% (active),-73.6% (active),0.237% (active),-82.3% (active),89.8%,-5.61% (active)
C=CC(=O)N1CC2(CC(n3nc(-c4ccc(Oc5ccccc5)cc4)c4c(N)ncnc43)C2)C1,36.4%,29.9%,30.4%,78.8%,26.5%,45.4%,64.9%,48.9%
COc1cc2nc(SCc3cc(OC)c(OC)c(OC)c3)n(-c3ccccc3OC)c(=O)c2cc1OC,88.6%,87.5%,0.0693% (active),76.4%,77%,88%,94.6%,54.1%
Cc1ccc(-c2nnc(COc3ccc(-c4nnc(N)s4)cc3)o2)cc1,101%,92.9%,72.4%,94.8%,68.3%,63.4%,107%,92.6%
CCCCCCCCCCCC(=O)[O][Sn]([CH2]CCC)([CH2]CCC)[CH2]CCC,-89.9% (active),-100% (active),-91.6% (active),-43.2% (active),-88.2% (active),-100% (active),-92.2% (active),-91.4% (active)
O=c1onc(-c2ccccc2)c2ccccc12,97.8%,118%,105%,103%,102%,113%,98.9%,110%
COc1ncc(F)c(OC)n1,104%,108%,106%,107%,96.6%,101%,110%,105%
CCOC(=O)c1sc(NC(=O)CN2CCC(Cc3ccccc3)CC2)nc1C,101%,104%,105%,95.8%,94.4%,81.5%,102%,106%
COc1ccc(C(=O)C2=CC(=O)C(=O)C2)cc1OC,99.7%,93.8%,106%,107%,95.9%,103%,108%,106%
Nc1nc2c(s1)CCc1c-2c(Br)n(Cc2ccccc2)c1Br,34.3%,93.7%,95.6%,35.3%,78.4%,23.5%,102%,108%
C=CC(=O)N1CC2(CCC(n3nc(-c4ccc(Oc5ccccc5)cc4)c4c(N)ncnc43)CC2)C1,14.6%,-69.3% (active),-81.1% (active),0.371% (active),1.86% (active),-82.7% (active),-77.8% (active),-29.1% (active)
COc1cccc(-c2ccc3c(c2)C2CCN(Cc4ccccc4)C3C2)c1 (configuration not stated),76.3%,64.2%,9.08% (active),53.6%,60.1%,58.4%,83.5%,56.7%
COc1ccc(/C=C2\CN(Cc3cn(CCCNc4ccnc5cc(Cl)ccc45)nn3)C/C(=C\c3ccc(OC)c(OC)c3)C2=O)cc1OC,49.5%,-56.1% (active),-28.9% (active),-16.7% (active),36.9%,-64.6% (active),-87% (active),-64% (active)
Cn1c2c(cc(S(=O)(=O)c3ccccc3)c1=O)CCc1c-2cnn1-c1cccc(Cl)c1,64.4%,92.4%,87.9%,110%,90.4%,88.2%,111%,101%
COc1ccc(-c2nc3sc(C)cn3c2/C=C/C(=O)c2cc(OC)c(OC)c(OC)c2)cc1,50.3%,59.9%,20.9%,64.3%,46.7%,42.1%,69.3%,29.3%
O=c1nc(NO)[nH]c(=O)n1Cc1ccc(F)cc1,97%,102%,103%,101%,94.3%,102%,114%,109%
COc1cccc(C2C3=C(COC3=O)N(CCO)c3cc4c(cc32)OCO4)c1 (configuration not stated),49.1%,37.2%,-40.1% (active),22.4%,14.6%,8.72% (active),5.59% (active),14.3%
Cc1cc(NS(=O)(=O)c2ccc(NC(=O)COc3ccc(-c4cc5ccccc5[nH]4)cc3)cc2)no1,-19.8% (active),11.9%,-11.9% (active),15.9%,1.1% (active),2.8% (active),-1.25% (active),10.3%
CCCOC(=O)c1ccc2c(c1)[N+](=O)C(C(=O)c1ccccc1)=C(C(F)(F)F)[N+]2=O,-83.2% (active),-83.9% (active),-89.5% (active),-82.5% (active),-69.7% (active),-73% (active),-87.6% (active),-81.6% (active)
COC(=O)c1c2c(c(C)[n+]([O-])c1C)C(=O)C=C(NCc1cccc(Cl)c1)C2=O,-37.6% (active),-82.3% (active),-92.1% (active),-31.4% (active),-61.3% (active),-13.7% (active),-38.3% (active),0.497% (active)
